# Screening data (PubChem BioAssay)
# The list is not random: actives were taken first. Their share in the collection is about 7.9%.
# HT1080NT lethal: qHTS for induction of synthetic lethality in tumor cells producing 2HG: qHTS for the HT-1080-NT fibrosarcoma cell line. HT-1080-NT fibrosarcoma viability, CellTiter-Glo ATP luminescence, 48 h. Potency, µM (series often up to 46.1 µM), usual class: cytotoxic. 360,000 compounds, 1.6% hits. AID 686970, 2013;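 further: NT is the 2HG producing partner of a matched IDH1 knockdown line; nearly all actives have a fitted effect of over 55% in size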
#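 Viability of the 2HG-overproducing fibrosarcoma line after 48 hours of compound exposure at 37 degrees C was determined by luminescence with CellTiter-Glo, and concentration-effect curves were then fitted and categorized.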
# KB-3-1 cytotox: qHTS assay for MDR1-selective chemotherapeutics: Primary screen using the parental adenocarcinoma cell KB-3-1; KB-3-1 viability, CellTiter-Glo ATP luminescence, 72 h; Potency, µM (highest dose often 46.1 µM), usual class: cytotoxic; AID 1347075, 2019; 400,000 compounds, 1.4% hits; further: nearly all actives have a fitted effect of over 60% in size
#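 Parental KB-3-1 viability, qHTS format: 72 h compound exposure, 37 °C; CellTiter-Glo; media-only wells and DMSO plates as controls; concentration-effect fits on corrected data.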
# SW480 rerep: A quantitative high throughput screen for small molecules that induce DNA re-replication in SW480 colon adenocarcinoma cells | SW480 DNA re-replication, Hoechst DNA content imaging, 48 h | Potency, µM (doses to about 46.1 µM), hits mostly activators | 340,000 compounds, 1.8% hits | AID 624297, 2012; further: nearly all actives have a fitted effect of over 55% in size
#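 Per well, 250 cells were exposed to pinned compound for 48 hr. Nuclear DNA was visualised with Hoechst (40 min, 37 C) and total object intensity recorded by fluorescence scanning.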
# KB-V1 cytotox: qHTS assay for MDR1-selective chemotherapeutics: Primary screen using the drug-selected MDR subline cells KB-V1. 400,000 compounds, 3.4% hits. KB-V1 MDR cells viability, CellTiter-Glo, 72 h. Potency, µM (doses to about 46.1 µM), actives largely listed as cytotoxic; further: nearly all actives have a fitted effect of over 60% in size
#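 Cytotoxicity toward P-gp-expressing KB-V1 cells was determined as loss of CellTiter-Glo luminescence after 72 h at 37 degrees C. Compounds were tested in quantitative HTS format across a concentration range, with curves fitted to normalized data.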
# MCF10A rerep: A quantitative high throughput screen for small molecules that induce DNA re-replication in MCF 10a normal breast cells | MCF 10A DNA re-replication, Hoechst nuclear intensity, 48 h | Potency, µM (titrated, usually from 46.1 µM), hits mostly activators | 350,000 compounds, 2.9% hits; further: nearly all actives have a fitted effect of over 50% in size
# HT1080 IDH1KD tx: qHTS for induction of synthetic lethality in tumor cells producing 2HG: qHTS for the HT-1080-IDH1KD cell line; HT-1080 IDH1 knockdown viability, ATP luminescence, 48 h; Potency, µM (highest dose often 46.1 µM), hits mostly cytotoxic; 360,000 compounds, 2% hits
#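 % activity derives from luminescence (CellTiter-Glo), normalised to DMSO and no-cell wells. HT-1080-IDH1KD cells, 750/well, had 48 h compound exposure at 37 °C.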
# Numbers stand for hits; - = inactive; ? = inconclusive; . = not tested or not shown; ! = not confirmed by another sample; [ ] = remark or other dose. The call rests on the fitted dose curve; in most records, active means well fitted curve in the direction sought with a large enough effect; inconclusive means small, poorly fitted or top-dose-only effect, or another doubt; inactive means no such curve, though single readings can be large; an effect the other way counts as inactive or inconclusive.
SMILES,HT1080NT lethal,KB-3-1 cytotox,SW480 rerep,KB-V1 cytotox,MCF10A rerep,HT1080 IDH1KD tx
COc1ccc(-c2noc3c2-c2nc(-c4ccccc4C)sc2CC3)cc1,13µM,18µM,21µM,?,?,?
O=C(CNC(=O)c1cc(-c2ccccc2)nn1-c1ccccc1)Nc1ccccc1Br,-,-,-,-,12µM,-
O=C(Cc1cc(C(F)(F)F)cc(C(F)(F)F)c1)Nc1c(-c2ccccc2)[nH][nH]c1=O,-,-,.,-,.,-
COc1ccc(CCNc2nc(C)nc3c2oc2ccccc23)cc1OC,-,?,-,16.4µM,?,-
COc1cc(-c2cc(C(=O)Nc3ccc(O)cc3)c3ccccc3n2)cc(OC)c1OC,?,-,-,-,-,?
Cc1ccc2nc(-c3ccccc3)cc(C(=O)N(C)CC(=O)Nc3ccccc3Br)c2c1,?,?,-,20.6µM,?,?
O=[N+]([O-])c1ccc(C(c2sc3nc(-c4ccco4)nn3c2O)N2CCN(c3cccc(Cl)c3)CC2)cc1 (stereo not given),.,-,.,-,.,.
COc1ccccc1CN(Cc1ccco1)c1cnc(S(C)(=O)=O)nc1C(=O)Nc1cc(C)ccc1C,.,-,.,-,.,.
O=C(Cc1cn(Cc2cccc(Cl)c2)c2ccccc12)N1CCCCCC1,-,?,-,4.61µM,?,-
CCOc1ccc(S(=O)(=O)n2nc(C)c(S(=O)(=O)N3CCCCCC3)c2C)cc1,.,-,.,-,.,.
Oc1ccc(/C=N/Nc2ccnc3cc(Cl)ccc23)cc1O,?,-,16µM,-,-,?
CC1(C)Cc2ccccc2-c2nnc(SCC(=O)Nc3ccc4c(c3)OCO4)n21,-,-,-,4.1µM,-,-
C[N+](C)(CCCCCI)c1ccc(/C=C/c2nc3ccccc3s2)cc1,.,?,.,-,.,.
Cc1ccc(Nc2cc(C)c3ccc(O)cc3n2)cc1C,-,?,?,-,23.1µM,-
COC(=O)CSc1nc2c(c(-c3ccco3)c1C#N)CCCC2,-,-,-,-,?,-
COC(=O)C1=CN(c2ccc(OC)cc2)C(N)=C(C#N)C1c1cccc2ccccc12 (stereo not given),?,18.4µM,.,?,.,?
CN(C)CCCCOc1ccc(F)cc1,-,-,-,-,-,-
Cc1ccc(S(=O)(=O)N2CCN(CC(=O)Nc3ccc4c(c3)CCC4)CC2)cc1C,-,?,-,2.91µM,-,-
Cc1cc(C)c(C)c(S(=O)(=O)ON2C(=O)c3ccccc3C2=O)c1C,?,-,21µM,-,7.3µM,7.3µM
Cc1[nH]n(-c2cccc3ccccc23)c(=O)c1/C=N/NC(=O)c1cccc([N+](=O)[O-])c1,?,?,?,3.26µM,?,?
N#CCCn1cc(/C=N/O)c(-c2ccc(Cl)cc2)n1,-,-,-,-,-,-
CCOc1ccc(OCCC(=O)Nc2ccccc2C(=O)NC2CC2)cc1,-,-,.,-,.,-
COC(=O)C1=CN(Cc2ccccc2)C=C(C(=O)OC)C1c1cc(F)ccc1F,-,-,?,-,20.6µM,-
CC1CCCCN1C(=O)CSc1nc2ccsc2c(=O)n1Cc1ccccn1 (stereo not given),-,-,-,18µM,-,-
CC(C)NC1CCC(Nc2ccnc3cc(Cl)ccc23)CC1 (stereo not given),-,?,?,-,-,?
SMILES,HT1080NT lethal,KB-3-1 cytotox,SW480 rerep,KB-V1 cytotox,MCF10A rerep,HT1080 IDH1KD tx
CCOC(=O)c1cccc(NC(=O)c2sc3nc[nH]c(=O)c3c2C)c1,.,-,.,-,.,.
CC(=O)Nc1ccc(C(C#N)=Cc2ccc(N(C)CCC#N)cc2)cc1,-,-,.,?,.,-
CCOC(=O)CSc1nc2ccsc2c(=O)n1C1CCN(C(=O)OCC)CC1,-[9.24 µM],-,-,16.4µM,-,-
COc1cc2c(cc1NC(=O)CCCN1C(=O)CCC1=O)oc1ccccc12,-,-,-,-,-,-
O=C(Cc1ccccc1)N(Cc1cccnc1)c1nc2c(F)cc(F)cc2s1,.,-,.,?,.,.
Cc1ccc2[nH]c(=O)c(CN(CC3CCCO3)S(=O)(=O)c3c(C)ccc4nsnc34)cc2c1 (stereo not given),-,?,-,6.5µM,-,-
CCOC(=O)c1noc2nc(C)n(Cc3cccc(C#N)c3)c(=O)c12,.,-,.,?,.,.
Cc1ccc2[nH]c(=O)c(CN(CC3CCCO3)C(=S)Nc3ccccc3)cc2c1 (stereo not given),-,?,?,4.1µM,?,-
Oc1cccc2ccc(/C=C/c3ccccc3Cl)nc12,-,-,?,-,-,-
CCC1CCCCN1CCCNC(=O)c1ccc2c(c1)N(Cc1ccc(Cl)cc1)C(=O)c1ccccc1S2(=O)=O (stereo not given),.,-,.,-,.,.
Cc1ccc(S(=O)(=O)N2CCC(=O)N([C@H](COCc3ccc(C(F)(F)F)cc3)C(C)C)CC2)cc1,-,.,.,?,.,-
CC1(C)CC2CC(C)(CN2S(=O)(=O)c2ccc(C(=O)Nc3ccc(S(=O)(=O)N4CCOCC4)cc3)cc2)C1 (stereo not given),?,?,-,?,-,?
CCn1c(SCC(=O)N2CCCCC2C)nc2ccsc2c1=O (stereo not given),-,-,-,-,-,-
CCN(CC)C(=O)c1ccc2sc([C@@H]3O[C@H](CO)[C@H](O)[C@H](O)[C@H]3O)nc2c1,-,-,.,-,.,-
Cc1ccccc1S(=O)(=O)Cc1ccc(C(=O)NC(C)c2ccc3c(c2)OCCO3)o1 (stereo not given),-,-,-,-,-,-
Cc1c(C(=O)Nc2ccccc2N2CCN(C)CC2)oc2ccc(F)cc12,-,16µM,?,?,?,-
COC(=O)C1=CN(c2ccc(Oc3ccccc3)cc2)C(N)=C(C#N)C1c1ccc(-c2ccccc2)cc1 (stereo not given),-,-,.,-,.,-
CCOC(=O)Cc1csc(NC(=O)COc2ccccc2)n1,10µM,-,-,-,-,-
CN(Cc1ccccc1)C(=O)C1CCC(CNS(=O)(=O)c2ccc3c(c2)CCCC(=O)N3)CC1 (stereo not given),.,?,.,-,.,.
Cc1ccccc1OCc1nnc(SCC(=O)Nc2ccc3c(c2)OCO3)n1C,?,-,-,-,?,-
CC(=O)c1ccc(NS(=O)(=O)c2ccc3ccccc3c2)cc1,-,-,-,16µM,-,-
CCCc1nc2sc3c(SCC(=O)NCc4ccco4)ncnc3c2c2c1CCC2,-,?,14.6µM,11.6µM,9.2µM,-
COc1cc2c(cc1NC(=O)CN1C(=O)NC3(CCc4ccccc43)C1=O)oc1ccccc12 (stereo not given),23µM,-,?,?,?,15µM
CCCCCCSc1ccc(-c2nc3cnccn3c2NC2CCCCC2)cc1,-,?,.,?,.,-
Cc1ccc(-c2csc(N(CC3CCCO3)C(=O)c3ccco3)n2)cc1 (stereo not given),-,?,?,?,21µM,?
